Measured values reported in PubChem BioAssay AID602198 (NMMLSC, 2012).
Results with a measured potency or affinity are listed apart. Active and inactive are the calls of the source. No rule for the calls is given here.

assay: V-ATPase regulators in yeast, concentration series – S. cerevisiae, pHLuorin, cherry pick 2, dose response (AID 602198); settings: pHLuorin vacuolar pH fluorescence; series mostly up to 33.1 µM

outcome, inactive:
O=C(c1ccc([N+](=O)[O-])o1)N1CCN(c2nc3c(Cl)cccc3s2)CC1, O=C(O)c1ccc(/C=N/N2CCN(C3c4ccccc4-c4ccccc43)CC2)cc1, CC1=NOC(=O)/C1=C\c1ccccc1, O=[N+]([O-])c1ccc2c(c1)-c1ccccc1C2=NO, Cc1ccc2oc(C(=O)N(C)Cc3ccc(C)o3)c(C)c2c1, COc1ccc2nc(N3CCN(C(=O)c4ccc([N+](=O)[O-])o4)CC3)sc2c1, O=C1Oc2ccccc2C(=O)/C1=C/c1ccccc1O, CC1(C)CC(=O)C(C(C2=C(O)CC(C)(C)CC2=O)c2cccs2)C(=O)C1 (centres undefined), O=C(NC1CCCCC1)c1c(O)nc2sccn2c1=O
